{"source": "PubChem BioAssay (NCATS)", "note": "Results filed as inconclusive are left out. Active and inactive are the calls of the source. Calls come from the whole dose curve; as a rule, active = well fitted inhibition curve with a large enough effect; inconclusive = small, poorly fitted or top-dose-only effect; inactive = flat fitted curve, though single readings scatter. Where a SMILES comes first, the peptide text is derived from it. % is set by controls: 0 for no effect and ±100 for the full control effect."}
{"target": "Glutathione peroxidase 1 (Homo sapiens) (UniProt P07203)", "sequence (P07203 whole entry, looked up)": "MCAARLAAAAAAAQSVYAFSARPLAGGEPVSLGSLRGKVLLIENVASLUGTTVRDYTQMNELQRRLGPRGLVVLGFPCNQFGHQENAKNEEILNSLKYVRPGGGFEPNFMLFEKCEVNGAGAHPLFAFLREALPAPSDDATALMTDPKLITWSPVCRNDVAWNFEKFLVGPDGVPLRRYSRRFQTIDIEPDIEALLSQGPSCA", "test": "Primary qHTS Assay for Inhibitors of Recombinant Selenoprotein Glutathione Peroxidase 1 (GPX1) (AID 1845191); note: nearly all actives have a fitted effect of over 65% in size", "conditions": "recombinant GPX1, GR-coupled NADPH fluorescence, 15 min; series mostly up to 48.8 µM; activity, negative = inhibition: at the top concentration", "in_short": "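GR-coupled assay: compounds preincubated 30 min at room temperature with GPX1, then reaction started with CHP; final 10 nM GPX1, 1 mM GSH, 0.5 mM CHP, 0.5 mM NADPH, 100 nM GR, 0.01% BSA, pH 7.5 Tris buffer. NADPH fluorescence (340/450 nm) read at 0 and 15 min.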"}
{"smiles": "Cc1cc(Nc2ncc(Cl)c(Nc3ccccc3S(=O)(=O)C(C)C)n2)c(OC(C)C)cc1C1CCNCC1", "Potency": "inactive"}
{"smiles": "CO[C@@H]1CC[C@H](OC[C@]2(COC(=O)c3ccc(C)[nH]3)[C@H](OC(C)=O)CC[C@@]3(C)[C@@H]4CC=C(C)[C@@H](C5=C(O)C(=O)OC5O)[C@]4(C)CC[C@@H]32)O[C@H]1C", "note": "(stereo partly drawn)", "outcome": "inactive [at 15.3 µM]"}
{"smiles": "CCC(C)/C=C(C)/C=C/C1=CC2=C(Cl)C(=O)C(C)(OC(C)=O)C(=O)C2=CN1CCCC(=O)O", "note": "(stereo not drawn)", "outcome": "inactive [at 27.7 µM]"}
{"smiles": "COC(=O)c1ccc(O[C@@H]2O[C@H](CO)[C@@H](O)[C@H](O)[C@H]2O)c(OC)c1", "activity, negative = inhibition": "0.885% [at 27.7 µM] (inactive)"}
{"smiles": "CC(=O)OC[C@@]12[C@H](O)C[C@]3(C)C(=CCC4[C@@]5(C)CC[C@H](O[C@@H]6O[C@H](C(=O)O)[C@@H](O[C@@H]7O[C@H](CO)[C@@H](O)[C@H](O)[C@H]7O)[C@H](O)[C@H]6O[C@@H]6O[C@H](CO)[C@@H](O)[C@H](O)[C@H]6O)[C@](C)(CO)C5CC[C@]43C)[C@@H]1CC(C)(C)[C@@H](OC(C)=O)[C@@H]2O", "note": "(stereo partly drawn)", "outcome": "inactive [at 15.3 µM]"}
{"smiles": "N[C@@H](CC(=O)N1CCn2c(nnc2C(F)(F)F)C1)Cc1[nH]nc2c(F)c(F)ccc12", "activity, negative = inhibition": "-5.44% (inactive)"}
{"smiles": "CCCC(N[C@@H](C)C(=O)N1[C@H](C(=O)O)C[C@@H]2CCCC[C@@H]21)C(=O)OCC", "note": "(stereo partly drawn)", "activity, negative = inhibition": "-11.9% (inactive)"}
{"smiles": "O=C(O)c1n[nH]c2c1C[C@H]1C[C@@H]21", "activity, negative = inhibition": "4.06% (inactive)"}
{"smiles": "O=CCCCC=O", "outcome": "inactive"}
{"smiles": "COC(=O)[C@]12C(=O)C(C)=C(O)[C@@]1(C)C(C)=CC1[C@@]34CC[C@@H](OC(C)=O)C(C)(C)C3[C@H](C[C@]12C)OC4=O", "note": "(stereo partly drawn)", "activity, negative = inhibition": "-2.82% [at 27.7 µM] (inactive)"}
{"smiles": "C1CCN2CC3C[C@@H](CN4CCCC[C@@H]34)[C@H]2C1", "activity, negative = inhibition": "-1.92% (inactive)"}
{"smiles": "CC1(C)OC(=O)C(OCC2CC2)=C1c1ccc(S(C)(=O)=O)cc1", "Potency": "inactive"}
{"smiles": "C=C1[C@@H]2CC[C@@]3(C)[C@H](c4ccoc4)OC(=O)C[C@]13O[C@H]1CC(=O)C(C)(C)[C@H](CC(=O)OC)[C@]12C", "activity, negative = inhibition": "3.1% [at 27.7 µM] (inactive)"}
{"smiles": "O=C(O[C@H]1[C@@H]2C[C@@H]3OC[C@@](O)([C@H]2[C@H](O[C@@H]2O[C@H](CO)[C@@H](O)[C@H](O)[C@H]2O)O3)[C@@H]1O)c1ccccc1", "outcome": "inactive [at 27.7 µM]"}
{"smiles": "CCS(=O)(=O)N1CCC([C@@H](C)n2c(C)c(C(=O)NCc3c(OC)cc(C)[nH]c3=O)c3ccccc32)CC1", "Potency": "inactive"}
{"smiles": "CCC(CCO[C@@H]1O[C@H](CO[C@H]2OC[C@](O)(CO)[C@H]2O)[C@@H](O)[C@H](O)[C@H]1O)C(C)(C)O", "note": "(stereo partly drawn)", "outcome": "inactive [at 27.7 µM]"}
{"smiles": "CC1NC(=O)CNC(=O)C(C(C)C)NC(=O)C2CCCN2C(=O)C(C(C)C)NC(=O)C(Cc2c[nH]c3ccccc23)NC1=O", "note": "(stereo not drawn) (cyclo(GAWVPV); configuration not given here)", "activity, negative = inhibition": "-1.57% [at 15.3 µM] (inactive)"}
{"smiles": "CNC(=O)O[C@H]1COc2ccc(N3CCN(C4COC4)CC3)cc2[C@@H]1NC(=O)c1ccc(F)cc1", "outcome": "inactive"}
{"smiles": "CCOC(=O)O[C@]1(C(=O)COC(=O)CC)CC[C@H]2[C@@H]3CCC4=CC(=O)C=C[C@]4(C)[C@H]3[C@@H](O)C[C@@]21C", "activity, negative = inhibition": "-32.6% (inactive)"}
{"smiles": "C(#Cc1cccc(CN2CCOCC2)c1)CCN1CCCCC1", "outcome": "inactive"}
{"smiles": "CC(C)c1ccc(CC(=O)N2CCC[C@@H](c3cccc(OC(C)(C)C(=O)O)c3)C2)cc1", "outcome": "inactive"}
{"smiles": "CC1=CCC2C(C)(CO)CCCC2(CO)C1CO", "note": "(stereo not drawn)", "outcome": "inactive"}
{"smiles": "CC1(C)CC[C@]2(C(=O)O)CC[C@]3(C)C(=CCC4[C@@]5(C)C[C@@H](O)[C@H](O)C(C)(C)C5CC[C@]43C)[C@@H]2[C@@H]1O", "note": "(stereo partly drawn)", "activity, negative = inhibition": "-17.6% [at 27.7 µM] (inactive)"}
{"smiles": "CN1CC[C@@H](NC(=O)Nc2ccc(C#N)cc2)C[C@@H]1c1nc2ccccc2[nH]1", "outcome": "inactive"}
{"smiles": "CN(C)C/C=C/C(=O)Nc1ccc(C(=O)Nc2cccc(Nc3ncc(Cl)c(-c4c[nH]c5ccccc45)n3)c2)cc1", "Potency": "inactive"}
{"smiles": "CCCCCCCCCCCCCC[n+]1ccc(C)cc1", "activity, negative = inhibition": "-27.5% (inactive)"}
{"smiles": "CC12CCC3C(C)(C)C(O)CCC3(C)C1Cc1c(oc(C(=O)O)cc1=O)O2", "note": "(stereo not drawn)", "outcome": "inactive [at 27.7 µM]"}
{"smiles": "C/C=C1\\[C@H](O[C@@H]2O[C@H](CO)[C@@H](O)[C@H](O)[C@H]2O)OC=C(C(=O)OC)[C@H]1CC(=O)OC", "outcome": "inactive [at 27.7 µM]"}
{"smiles": "O=C(O)[C@H]1CCCC[C@H]1C(=O)N1CCc2ccccc2[C@H]1CN1C(=O)c2ccccc2C1=O", "activity, negative = inhibition": "-15.5% (inactive)"}
{"smiles": "Cc1cc(/C=C/c2ccc3cc(N(C)C)ccc3[n+]2C)c(C)n1-c1ccccc1", "activity, negative = inhibition": "-26% (inactive)"}
{"smiles": "C=CC(C)(O)CC/C=C(/C)C(=O)OC1C(OC2OCC(OC3OC(CO)C(O)C(O)C3O)C(OC3OCC(O)C(OC4OC(C)C(O)C(O)C4O)C3O)C2O)COC(OC(=O)C23CCC(C)(C)CC2C2=CCC4C5(C)CCC(OC6OC(CO)C(OC7OC(CO)C(O)C(OC8OCC(O)C(O)C8O)C7O)C(O)C6O)C(C)(C)C5CCC4(C)C2(C)CC3O)C1O", "note": "(stereo not drawn)", "activity, negative = inhibition": "-7.71% [at 9.52 µM] (inactive)"}
{"smiles": "COC(=O)[C@H]1[C@H]2C[C@@H]3c4[nH]c5ccccc5c4CCN3C[C@H]2C[C@@H](OC(=O)c2cc(OC)c(OC)c(OC)c2)[C@@H]1OC", "activity, negative = inhibition": "-24.2% (inactive)"}
{"smiles": "C=C1CCC(OC(C)=O)C2(C)CC3(O)OC(=O)C(C)=C3CC12", "note": "(stereo not drawn)", "outcome": "inactive"}
{"smiles": "COC(=O)[C@H](OC(C)=O)[C@H]1C(C)(C)C(=O)[C@H]2CC3=C4CC(=O)O[C@@H](c5ccoc5)[C@]4(C)CCC3[C@@]1(C)C2=O", "note": "(stereo partly drawn)", "activity, negative = inhibition": "-5.04% [at 27.7 µM] (inactive)"}
{"smiles": "COc1ccc([C@@H]2N[C@H](C(=O)O)Cc3c2[nH]c2ccccc32)cc1CN1CCN(c2ccccc2F)CC1", "activity, negative = inhibition": "-3.58% (inactive)"}
{"smiles": "CC(C)[C@H]1CCC(CO)=C[C@@H]1/C=C(\\CO)C(=O)O", "activity, negative = inhibition": "2.69% (inactive)"}
{"smiles": "C=C1CC[C@@H]2[C@](C)(CO[C@@H]3O[C@H](CO)[C@@H](O)[C@H](O)[C@H]3O)CCC[C@@]2(C)[C@@H]1CCC1=CCOC1=O", "activity, negative = inhibition": "0.8% [at 27.7 µM] (inactive)"}
{"smiles": "COCCCNCC1COc2ccccc2O1", "note": "(stereo not drawn)", "activity, negative = inhibition": "3.84% (inactive)"}
